AMA1 RON2 block – qHTS for Inhibitors of AMA1-RON; Towards Development of Antimalarial Drug Lead: Primary Screen. AlphaScreen AMA1-biotinylated RON2 peptide binding. Potency, µM (series often up to 58.2 µM), for inactives: at the top dose activity change, negative = inhibition, most hits filed as inhibitors. 360,000 compounds, 0.2% hits;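 also: 0% = vehicle wells and -100% = peptide control; nearly all actives have a fitted effect of over 45% in size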
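AMA1 (3D7) with his tag at 25 nM final met compounds first, then biotinylated RON2 peptide at 25 nM; detection used donor plus acceptor beads, 10 µg/mL apiece, read by AlphaScreen after 30 min at room temperature.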
Pf growth 48h – Primary qHTS for delayed death inhibitors of the malarial parasite plastid, 48 hour incubation | Potency, µM (doses to about 28.7 µM), inactives show at the top dose activity change, negative = inhibition, hits mostly inhibitors | AID 504832, 2011 | P. falciparum luciferase growth in erythrocytes, 48 h | 310,000 compounds, 5.9% hits; also: % is scaled to controls: 0 for no effect and ±100 for the full control effect
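Growth was read as firefly luciferase luminescence after a 48 h, 37 C, 5% CO2 exposure of compounds to reporter-bearing P. falciparum cultures (0.1% parasitemia, 2% hematocrit final) in Albumax-supplemented RPMI 1640.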
Pf growth 96h – Primary qHTS for delayed death inhibitors of the malarial parasite plastid, 96 hour incubation; Potency, µM (doses to about 28.7 µM), for inactives: top-dose activity change, negative = inhibition, usual class: inhibitors; P. falciparum luciferase reporter growth, 96 h; 320,000 compounds, 6.9% hits; AID 504834, 2011; also: % is scaled to controls: 0 for no effect and ±100 for the full control effect
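Delayed-death screen, second-generation endpoint: infected erythrocytes, 2% hematocrit, 0.05% parasitemia final; 96 hours at 37 C, 5% CO2; luciferase detection reagent; luminescence decrease equals reduced growth.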
SARS PLP yeast – qHTS of Yeast-based Assay for SARS-CoV PLP; Potency, µM (top dose mostly 32.9 µM), without a hit: top-dose activity, positive = growth rescue, hits mostly activators; 330,000 compounds, 0.19% hits; AID 485353, 2010; S. cerevisiae expressing SARS-CoV PLpro, growth rescue; calls by dose curve; also: 0% is about no effect; nearly all actives have a fitted effect of over 55% in size
Numbers without * were called inactive; ? = inconclusive; . = no result given; [ ] = another dose, or the depositor's remark. The list is not random: actives were taken first. Their share in the collection is about 9.4%. Unless noted, calls follow the shape of the dose curve; as a rule, active = well fitted curve in the direction sought with a large enough effect; inconclusive = small, poorly fitted or top-dose-only effect, or another doubt; inactive = no such curve, though single readings can be large; an effect the other way counts as inactive or inconclusive. Potency is read from the fitted curve at half-maximal effect.

SMILES	AMA1 RON2 block	Pf growth 48h	Pf growth 96h	SARS PLP yeast
CC(C)(C)c1ccccc1NC(=S)NCc1ccccc1	2%	?	13µM*	-50%
CCCC(=O)Nc1ccccc1Sc1ncnc2scc(-c3ccccc3)c12	4%	4.7µM*	18%	-7%
OCCCCNCc1ccc(OCc2ccc(Cl)cc2)cc1	-7%	?	15µM*	-5%
CC(=O)c1cccc(-c2ccc3c(c2)C(C)(Cc2ccccc2F)C(=O)N3)c1 (stereo not given)	-4%	.	.	.
c1ccc(C2=NOC(c3nnc(-c4ccccc4)o3)C2)cc1 (stereo not given)	20%	.	.	.
O=C(NCc1ccccc1)N1CCN(c2ccccc2F)CC1	0%	6%	-11%	1%
Cc1[nH]c2ccccc2c1SCc1n[nH]c(=S)n1C	72%	9%	0%	2%
CN(Cc1cn(C)nc1-c1ccc(Oc2ccccc2)cc1)Cc1cnc2ccccn12	-4%	?	?	-1%
COC(=O)c1c(-n2c(C)cc(C=O)c2C)sc2c1CCCC2	-9%	10µM*	?	-19%
O=C(Cn1nc(C(=O)O)c2ccccc2c1=O)Nc1cc(S(=O)(=O)N2CCOCC2)ccc1Cl	3%	.	.	-3%
O=C(Nc1ccc2c(c1)OCCO2)C1CCN(C(=O)c2ccc(Br)cc2)CC1	-11%	-2%	2.6µM*	-2%
CCOc1ccc(-c2csc(/C(C#N)=C\c3ccc(O)c([N+](=O)[O-])c3)n2)cc1	-12%	?	5.2µM*	25%
CCOC(=O)Cc1csc(NC(=O)Cc2ccccc2[N+](=O)[O-])n1	1%	12%	?	3%
O=C(c1ccccc1)c1ccc2c(c1)OCCOCCOCCOCCO2	-4%	18%	5%	-1%
COc1cccc(NC(=O)CSc2nc3n[nH]c(C)c3c(=N)n2-c2cccc(OC)c2)c1	0%	10µM*	172%	0%
Cc1cc2c3c(c1C)C1(C(=O)N3C(C)(C)CC2C)C(C#N)=C(N)Oc2n[nH]c(C)c21 (stereo not given)	-9%	?	12%	2%
COc1ccc(-c2cc(=O)oc3c(C)c(OCC(=O)Nc4cccnc4)ccc23)cc1	-4%	4%	27%	2%
CC(C)N(C(=O)Cc1ccccc1[N+](=O)[O-])C(C)C	-13%	-5%	177%	-4%
COc1ccccc1NC(=S)NNC(=O)c1nn(C)cc1Cl	0%	?	6.6µM*	-2%
CCC(C)NC(=O)c1cn(CC)c2cc(N3CCN(C(=O)c4ccco4)CC3)c(F)cc2c1=O (stereo not given)	3%	5.9µM*	4.1µM*	2%
O=c1cc(CN2CCN(S(=O)(=O)c3ccc4c(c3)OCCO4)CC2)c2ccc(O)cc2o1	-14%	?	.	9%
c1ccc(OCc2nc(-c3ccccc3)no2)cc1	39%	141%	.	1%
COc1cccc(CN(C)CC(=O)Nc2cc(S(=O)(=O)N3CCCC3)ccc2Cl)c1OC	19%	12µM*	?	3%
CC(C)(C)c1ccc(Oc2ccc(NC(=O)c3ccco3)cn2)cc1	-1%	2.1µM*	8.3µM*	-3%
OCCC1CN(Cc2ccccn2)CCN1C1CCCC1 (stereo not given)	21%	?	-4%	1%
SMILES	AMA1 RON2 block	Pf growth 48h	Pf growth 96h	SARS PLP yeast
Clc1ccc(-c2c[n+](Cc3ccc(Br)cc3)c3n2CCCCC3)cc1	6%	0.41µM*	0.059µM*	2%
COc1cccc(C(=O)NC2CCN(C(=O)N3c4ccccc4Sc4ccccc43)CC2)c1	-2%	8.3µM*	5.2µM*	-14%
COc1ccc(NC2=CC(c3ccc(F)cc3)N(c3ccc(OC)cc3)C2=O)cc1 (stereo not given)	-16%	8%	38%	-13%
CC(=C/c1ccccc1)/C=N/N1CCN(Cc2ccc(C)cc2)CC1	-27%	31%	48%	0%
Cc1cc(N2CCN(Cc3nc(-c4ccc(F)cc4)oc3C)CC2)cc(C)n1	0%	?	12µM*	0%
COCCn1c(SCC(=O)Nc2cccc(C)c2)nnc1C(C)C	4%	15%	0.17µM*	2%
CC(C)CN(C(=O)COC(=O)CCSc1ccc(F)cc1)c1c(N)n(Cc2ccccc2)c(=O)[nH]c1=O	-2%	7%	6%	5%

High-throughput results from PubChem.
